Measurements: PubChem BioAssay AID2625 (National Center for Advancing Translational Sciences (NCATS), 2010)
Records with an inconclusive call do not appear. Activity calls are given as the source filed them. Calls follow the shape of the dose curve; as a rule, active = well fitted curve in the direction sought with a large enough effect; inconclusive = small, poorly fitted or top-dose-only effect, or effect the other way, or another doubt; inactive = no such curve, though single readings can be large or run the other way.

What follows are molecules tested against Pyruvate kinase PKLR (Homo sapiens) (UniProt P30613) (assay: Secondary LDH Assay for Activators of Human Liver Pyruvate Kinase: for Probe SAR). Details: purified hPK-L, LDH-coupled NADH fluorescence kinetic; series mostly up to 58.2 µM.
Sequence of Pyruvate kinase PKLR (Homo sapiens) (P30613 whole entry, looked up): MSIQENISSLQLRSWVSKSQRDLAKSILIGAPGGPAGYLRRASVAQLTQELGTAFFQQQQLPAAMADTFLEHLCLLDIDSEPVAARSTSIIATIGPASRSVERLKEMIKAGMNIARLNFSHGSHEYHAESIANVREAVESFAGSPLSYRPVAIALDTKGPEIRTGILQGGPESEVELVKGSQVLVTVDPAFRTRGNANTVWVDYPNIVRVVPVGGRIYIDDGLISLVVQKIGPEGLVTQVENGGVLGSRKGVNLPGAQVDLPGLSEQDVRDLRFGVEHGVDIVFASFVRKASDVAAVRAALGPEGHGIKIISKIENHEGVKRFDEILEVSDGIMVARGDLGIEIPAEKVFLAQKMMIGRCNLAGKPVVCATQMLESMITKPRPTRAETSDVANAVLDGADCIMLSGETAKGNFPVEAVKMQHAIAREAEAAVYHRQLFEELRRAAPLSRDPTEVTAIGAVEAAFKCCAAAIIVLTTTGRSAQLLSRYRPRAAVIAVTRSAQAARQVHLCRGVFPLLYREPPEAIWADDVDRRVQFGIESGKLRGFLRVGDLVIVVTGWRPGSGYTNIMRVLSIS
How it was run: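 Kinetic LDH-coupled read-out: NADH fluorescence loss followed every 30 s for 3–6 min gave initial rates. Reaction: 10 nM human liver PK, 0.1 mM PEP, 4 mM ADP, 0.2 mM NADH, 50 mM Tris-Cl pH 8.0; activation normalised to fructose-bis-phosphate.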

outcome, inactive:
O=C1c2ccccc2C(=O)N1c1cccc(O)c1
O=C1c2ccccc2C(=O)N1c1ccc(O)cc1
Cc1ccc(OC2=NS(=O)(=O)c3ccccc32)cc1
COc1cccc(N2C(=O)c3ccccc3C2=O)n1
O=S1(=O)N=C(Oc2ccccc2)c2ccccc21
Cc1ccn2c(NC3CCCCC3)c(-c3ccc(C)o3)nc2c1
COc1ccc(OC2=NS(=O)(=O)c3ccccc32)cc1
Cc1cc(N2C(=O)c3ccccc3C2=O)no1
Cc1ccc(NS(=O)(=O)c2ccc3c(c2)NC(=O)CO3)cc1C
Cc1ccc(NS(=O)(=O)c2ccc3c(c2)CCC(C)(C)O3)cc1C
COc1ccc(N2C(=O)c3ccccc3C2=O)cc1
Cc1ccc(NS(=O)(=O)c2cc3c(cc2N(C)C)CCC(=O)N3)cc1C
CC(=O)Nc1ccc(S(=O)(=O)Nc2ccc(C)c(C)c2)cc1
O=C1c2ccccc2C(=O)N1c1cc(=O)c2ccccc2[nH]1
O=C1c2ccccc2C(=O)N1c1cccc2ncccc12
CSc1cc2c(s1)c1cnn(Cc3cccc(N)c3)c(=O)c1n2C
O=C1c2ccccc2C(=O)N1c1ccccc1O
Cc1ccc(NS(=O)(=O)c2cc3c(cc2-c2ccccc2)NC(=O)CO3)cc1C
Cc1ccc(NS(=O)(=O)c2cc3c(cc2Cl)NC(=O)C3)cc1C
Cc1cccc(OC2=NS(=O)(=O)c3ccccc32)c1
O=C1c2ccccc2C(=O)N1c1ccc2ccccc2n1
O=C1c2ccccc2C(=O)N1c1ccc2ncccc2c1
N#Cc1cccc(NS(=O)(=O)c2ccc3c(c2)CCC(=O)N3)c1
Cc1ccc(NS(=O)(=O)c2ccc(-c3ccccc3)cc2)cc1C
Cc1ccc(NS(=O)(=O)c2ccc3c(c2)CCCC(=O)N3)cc1C
